# In PubChem BioAssay (NCATS):
# Values joined by “and” are separate entries in the source; they are usually repeats but may differ in a detail not shown here. Equal entries are not always repeated. Inconclusive results are not listed. Entries that show only a call come without a potency. A number with no mark means an inactive call. Active and inactive are the calls of the source. Calls follow the shape of the dose curve; as a rule, active = well fitted curve in the direction sought with a large enough effect; inconclusive = small, poorly fitted or top-dose-only effect, or another doubt; inactive = no such curve, though single readings can be large; an effect the other way counts as inactive or inconclusive.
# Tests used:
# [1] = Viability qHTS for spleen associated tyrosine kinase inhibitor (SYKi) naive MV4-11 cells (AID 1963823); also: nearly all actives have a fitted effect of over 40% in size
# How it was run: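 Read-out: CellTiter-Glo luminescence. Exposure: 72 hr, 37 C, 5% CO2, 95% humidity. Cells: MV4-11 without SYK inhibitor history, 500/well, qHTS format.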
# [2] = Quantitative highthroughput screen to assess conditional lethalithy of NOMO1 cells grown in RPMI1640 with untreated serum (RPMI+s) (AID 1963876); also: nearly all actives have a fitted effect of over 35% in size
# How it was run: (§1)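 Each medium arm—HPLM with 10% dialyzed FBS, or RPMI1640 with 5 mM glucose and 10% untreated or dialyzed FBS—was screened against an 11-point, 3-fold compound titration for 48 h at 37 °C, with CellTiter-Glo luminescence as endpoint.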
# [3] = Quantitative highthroughput screen to assess conditional lethalithy of NOMO1 cells grown in RPMI1640 with dialyzed fetal bovine serum (RPMI+ds) (AID 1963877); also: nearly all actives have a fitted effect of over 30% in size; as to Viability: series mostly up to about 46 µM
# How it was run: as §1
# [4] = Quantitative highthroughput screen to assess conditional lethalithy of NOMO1 cells grown in Human Plasma-Like Medium with dialyzed fetal bovine serum (HPLM+ds) (AID 1963878); also: nearly all actives have a fitted effect of over 35% in size
# How it was run: as §1
# [5] = Quantitative highthroughput screen to assess conditional lethalithy of P12 Ichikawa cells grown in Human Plasma-Like Medium with dialyzed fetal bovine serum (HPLM+ds) (AID 1963879); settings: Potency: viability; also: nearly all actives have a fitted effect of over 35% in size; as to Viability: series mostly up to about 46 µM
# How it was run: as §1
# [6] = Quantitative highthroughput screen to assess conditional lethalithy of P12 Ichikawa cells grown in RPMI1640 with untreated serum (RPMI+s) (AID 1963881); settings: Potency: viability; also: nearly all actives have a fitted effect of over 35% in size; as to Viability: series mostly up to about 46 µM
# How it was run: as §1
# [7] = Quantitative highthroughput screen to assess conditional lethalithy of SEM cells grown in RPMI1640 with unreated serum (RPMI+s) (AID 1963883); also: nearly all actives have a fitted effect of over 35% in size
# How it was run: as §1
# [8] = Cellular viability qHTS for adrenocortical cancer (ACC) cell line NCI-H295R (AID 1963990); also: nearly all actives have a fitted effect of over 60% in size
# How it was run: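 CellTiter-Glo ATP luminescence, read 48 h after compound addition, measured viability of NCI-H295R adrenocortical cells grown serum-free with ITS. Final concentrations spanned up to 46 uM. Data normalized to DMSO and doxorubicin, fitted for IC50 and maximal response.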
# [9] = Quantitative highthroughput screen to assess conditional lethalithy of P12 Ichikawa cells grown in RPMI1640 with dialyzed fetal bovine serum (RPMI+ds) (AID 1963880); settings: Potency: P12-Ichikawa viability; also: nearly all actives have a fitted effect of over 35% in size
# How it was run: as §1
# [10] = Quantitative highthroughput screen to assess conditional lethalithy of SEM cells grown in Human Plasma-Like Medium with dialyzed fetal bovine serum (HPLM+ds) (AID 1963882); also: nearly all actives have a fitted effect of over 35% in size; as to Viability: series mostly up to about 46 µM
# How it was run: as §1
# [11] = Quantitative highthroughput screen to assess conditional lethalithy of SEM cells grown in RPMI1640 with dialyzed fetal bovine serum (RPMI+ds) (AID 1963884); also: nearly all actives have a fitted effect of over 35% in size; as to Viability: series mostly up to about 46 µM
# How it was run: as §1
# [12] = Cellular viability qHTS for adrenocortical cancer (ACC) cell line SW-13 (AID 1963989); settings: SW-13 ACC cells viability, CellTiter-Glo, 48 h; activity (max response): hits give low values; also: nearly all actives have a fitted effect of over 65% in size;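 as to activity (max response): cells grown in serum-free medium with ITS supplement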
# How it was run: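 Viability was read as CellTiter-Glo luminescence after 48 h compound treatment (up to 46 uM final) of SW-13 cells grown serum-free; titration curves were fit with a four-parameter logistic model to give IC50 and efficacy.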
# Potency is read from the fitted curve at half-maximal effect.
SMILES,Potency [1],Potency [2],Potency [3],Potency [4],Potency [5],Potency [6],Potency [7],Potency [8],Potency [9],Potency [10],Potency [11],activity (max response) [12],Potency [12]
CN1CCN(CCCN2c3ccccc3Sc3ccc(C(F)(F)F)cc32)CC1,11.9 µM (active) and 18.6 µM (active),1.87 µM (active),2.96 µM (active),2.64 µM (active),13.2 µM (active),11.8 µM (active),inactive,23.1 µM (active),–,–,–,–,–
COCCn1c2c([n+](Cc3cnccn3)c1C)C(=O)c1ccccc1C2=O,9.3 nM (active),0.132 µM (active),0.105 µM (active),0.0662 µM (active),–,0.166 µM (active),66.2 nM (active),–,0.187 µM (active),16.6 nM (active),41.8 nM (active),–,–
C[C@H](NC(=O)[C@@H](O)c1cc(F)cc(F)c1)C(=O)N[C@@H]1C(=O)N(C)c2ccccc2-c2ccccc21,inactive,inactive,inactive,inactive,inactive,inactive,inactive,inactive,inactive,inactive,–,-11.3%,–
COc1cc2nccc(Oc3ccc(NC(=O)NC4CC4)c(Cl)c3)c2cc1C(N)=O,461 nM (active),26.4 µM (active),23.5 µM (active),18.7 µM (active),18.7 µM (active),20.9 µM (active),–,inactive,20.9 µM (active),–,–,3.51%,–
NC(=O)c1cccc(-c2cccc(OC(=O)NC3CCCCC3)c2)c1,inactive,inactive,inactive,inactive,0.332 µM (active),–,–,inactive,–,inactive,–,-29.9%,–
CC(C)(C)c1cnc(CSc2cnc(NC(=O)C3CCNCC3)s2)o1,296 nM (active),1.05 µM (active),0.935 µM (active),0.59 µM (active),–,1.18 µM (active),935 nM (active),7.94 µM (active),1.32 µM (active),662 nM (active),833 nM (active),–,631 nM (active)
C[C@@H]1COCCN1c1cc(C2(S(C)(=N)=O)CC2)nc(-c2ccnc3[nH]ccc23)n1 (stereo partly specified),1480 nM (active),4.67 µM (active),2.95 µM (active),1.17 µM (active),4.17 µM (active),4.67 µM (active),1170 nM (active),3.98 µM (active),2.95 µM (active),–,–,–,–
COc1ccc2cc(-c3nc(-c4ccc(S(C)=O)cc4)[nH]c3-c3ccncc3)ccc2c1 (stereo unspecified),9.34 µM (active) and 11.6 µM (active),inactive,inactive,inactive,inactive,–,inactive,28.2 µM (active),–,inactive,inactive,–,–
CCOC(=O)C=C[C@H](C[C@@H]1CCNC1=O)NC(=O)[C@@H](CC(=O)[C@@H](NC(=O)c1cc(C)on1)C(C)C)Cc1ccc(F)cc1,inactive,inactive,inactive,inactive,inactive,inactive,inactive,inactive,–,inactive,inactive,-3.62%,–
CN1C2CCC1CC(OC(=O)C(CO)c1ccccc1)C2 (stereo unspecified),inactive,inactive,inactive,inactive,–,–,inactive,inactive,–,inactive,inactive,-20.1%,–
O=C1NC(=O)C(c2cnc3ccccn23)=C1c1cn2c3c(cccc13)CN(C(=O)N1CCOCC1)CC2,231 nM (active),inactive,inactive,inactive,–,–,–,inactive,–,6.6 nM (active),7.4 nM (active),–,–
COCCCN1CCC(NC(=O)c2cc(Cl)c(N)c3c2OCC3)CC1,inactive,inactive,inactive,inactive,inactive,18.7 µM (active),inactive,inactive,inactive,inactive,inactive,15.7% and -2.89%,–
O=C1C(c2c(O)[nH]c3ccccc23)=Nc2ccccc21,inactive,inactive,inactive,inactive,–,inactive,inactive,inactive,inactive,inactive,inactive,–,–
Cc1cn2cc(C(=O)N(C)CCO)cc(N[C@@H]3CCOc4cccc(C)c43)c2n1,2950 nM (active),inactive,inactive,inactive,inactive,inactive,inactive,inactive,inactive,inactive,inactive,-15%,–
O=C(NCCS(=O)(=O)c1ccc(C(F)(F)F)cn1)c1ccc(Cl)cc1,inactive,inactive,inactive,inactive,inactive,inactive,inactive,inactive,inactive,inactive,–,0.68%,–
NS(=O)(=O)NCCNc1nonc1C(=Nc1ccc(F)c(Br)c1)NO,inactive,2.63 µM (active),8.31 µM (active),–,2.34 µM (active),5.24 µM (active),3310 nM (active),inactive,8.31 µM (active),16600 nM (active),9330 nM (active),-16.2%,–
CC[C@@H](C)[C@H](NC(=O)[C@H](CC1CCCCC1)NC(=O)c1ccno1)C(=O)N1CCC2(CCc3ccccc32)CC1,13000 nM (active),inactive,inactive,inactive,inactive,inactive,–,inactive,inactive,–,–,-1.23%,–
